Laboratory results taken from PubChem BioAssay (NCATS).
Results filed as inconclusive are left out. A number with no mark means an inactive call. Calls follow the shape of the dose curve; as a rule, active = well fitted cell-killing curve with a large enough effect; inconclusive = small, poorly fitted or top-dose-only effect; inactive = flat fitted curve, though single readings scatter.

Assay: Cell Viability - LYMP2-013 (AID 970);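 also: cells exposed to compound for 24 h at 37 °C; 0% = DMSO only and full inhibition = tetraoctylammonium bromide control; nearly all actives have a fitted effect of over 55% in size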
Details: LYMP2-013 lymphoblastoid cells viability; series mostly up to 92.2 µM; activity change, negative = cytotoxic: at the top concentration
Description: NIH Chemical Genomics Center [NCGC]
NIH Molecular Libraries Screening Centers Network [MLSCN]
National Institutes of Environmental Health Sciences [NIEHS]
National Toxicology Program [NTP]
We have developed a 1536-well cell-based assay for quantitative high throughput screening (qHTS) against a number of cell lines to determine in vitro cytotoxicity of small molecules. This particular assay uses a human lymphoblastoid cell line (LYMP2-013) purchased from Coriell Institute for Medical Research.
NCGC Assay Protocol Summary:
The CellTiter-Glo luminescent cell viability assay (Promega) is a homogeneous method to measure the number of viable cells in culture. The end point readout of this assay is based on quantitation of intracellular ATP, an indicator of metabolic activity, using the luciferase reaction. Luciferase catalyzes the oxidation of beetle Luciferin to oxyluciferin and light in the presence of ATP. The luminescent signal is proportional to amount of ATP present.
Using the CellTiter-Glo luminescent cell viability assay, the amount of cellular ATP was measured in the lymphoblastoid cell line with complete culture medium following compound treatment for 24 hours. The assay was performed in opaque white Kalypsys 1536-well plates. In the screen, tetraoctylammonium bromide was used as positive control. Library compounds were measured for their ability to cause acute toxicity in the cell line, as reflected by a decrease in intracellular ATP levels, in a concentration-dependent manner. […] AC50 values were determined from concentration-response data modeled with the standard Hill equation.
qHTS protocol for CellTiter Glo lymphoblastoid cellular assay
[Step] [Parameter] [Value] [Description]
1. Reagent; 5 uL; 2500 lymphoblastoid cells/well
2. Time; 5 hr; 37 C incubation
4. Controls; 23 nL; Tetraoctylammonium bromide 6.4pM to 92 uM
5. Time; 24 hr; 37 C incubation
6. Reagent; 5 uL; CellTiter Glo reagent
7. Time; 30 min; Room Temperature
8. Detection; Luminescence; Viewlux plate reader
Keywords: cell viability, cytotoxicity, lymphoblastoid cell line, luminescence, NTPHTS, NTPHTS_NCGC, NIEHS, DSSTox, MLSMR, MLSCN, NIH Roadmap, qHTS, NCGC

| Structure (SMILES) | activity change, negative = cytotoxic [%] |
| --- | --- |
| CC(=O)OCC(COC(C)=O)OC(C)=O | -0.0624 |
| O=C(c1ccccc1)C(O)c1ccccc1 (configuration not stated) | -7.77 |
| CC(=O)Nc1ccccc1 | 5.92 |
| Cc1cc(C)nc(NS(=O)(=O)c2ccc(N)cc2)n1 | 0.287 |
| COc1ccc(O)cc1 | 4.21 |
| CCCCOC(=O)c1ccc(N)cc1 | -8.01 |
| O=C1C(c2[nH]c3ccccc3c2O)=Nc2ccccc21 | -14.3 |
| Cc1cc(=O)[nH]c(=S)[nH]1 | 2.69 |
| CC1CC(OC(=O)c2ccccc2O)CC(C)(C)C1 (configuration not stated) | -3.84 |
| FC(F)(F)C(Cl)Br (configuration not stated) | -1.88 |
| O=C(O)CCCCC1CCSS1 (configuration not stated) | -4.49 |
| CCN(CC)C(=O)c1cccc(C)c1 | -3.07 |
| CC(=O)Nc1ccc(C(=O)O)cc1 | 0.287 |
| CCCCCC(N)=O | -1.12 |
| Nc1ccc(S(=O)(=O)c2ccc(N)cc2)cc1 | -0.0165 |
| CCCC(O)C(CC)CO (configuration not stated) | -0.768 |
| O=C1c2cccc(O)c2C(=O)c2c(O)cccc21 | -21.8 |
| CC(=O)Nc1cccc(O)c1 | 1.83 |
| CCCCCCCC(=O)OCC(COC(=O)CCCCCCC)OC(=O)CCCCCCC | -2.55 |
| Cc1c(N(C)C)c(=O)n(-c2ccccc2)n1C | -6.1 |
| CC(=O)NS(=O)(=O)c1ccc(N)cc1 | -2.09 |
| C=CCNC(N)=S | -6.21 |
